DT40 TDP1 CPT = qHTS for Inhibitors of human tyrosyl-DNA phosphodiesterase 1 (TDP1): qHTS in cells in presence of CPT; Potency, µM (doses to about 46.2 µM), inactives show at the top dose activity change, negative = growth inhibition, most hits filed as inhibitors; AID 686979, 2013; 12% of 420,000 active; chicken DT40 Tdp1-/-;hTDP1 cells + 20 nM CPT, ATP luminescence, 48 h; further: potency means the concentration at half of the fitted maximal effect; on the % scale 0 is the no-effect control and ±100 the full control effect; nearly all actives have a fitted effect of over 55% in size
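Chicken DT40 Tdp1-/- cells stably complemented with human TDP1 were seeded at 400 cells/well in medium containing 20 nM camptothecin, exposed to pin-transferred compounds, and grown at 37 °C for at least 48 hr. Viability was read as ATP luminescence.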
D3 antag = qHTS of D3 Dopamine Receptor Antagonist: qHTS. AID 652054, 2013. max response, negative = inhibition, %. D3R cells, DiscoveRx beta-arrestin luminescence, antagonist mode; stronger effect = lower value. 2.5% of 360,000 active. D(3) dopamine receptor (Homo sapiens), P35462; in the data active means max response below about -50%; inconclusive means no clear call, values can overlap the other calls; further: on the % scale 0 is the no-effect control and ±100 the full control effect
Target sequence (P35462 whole entry, looked up): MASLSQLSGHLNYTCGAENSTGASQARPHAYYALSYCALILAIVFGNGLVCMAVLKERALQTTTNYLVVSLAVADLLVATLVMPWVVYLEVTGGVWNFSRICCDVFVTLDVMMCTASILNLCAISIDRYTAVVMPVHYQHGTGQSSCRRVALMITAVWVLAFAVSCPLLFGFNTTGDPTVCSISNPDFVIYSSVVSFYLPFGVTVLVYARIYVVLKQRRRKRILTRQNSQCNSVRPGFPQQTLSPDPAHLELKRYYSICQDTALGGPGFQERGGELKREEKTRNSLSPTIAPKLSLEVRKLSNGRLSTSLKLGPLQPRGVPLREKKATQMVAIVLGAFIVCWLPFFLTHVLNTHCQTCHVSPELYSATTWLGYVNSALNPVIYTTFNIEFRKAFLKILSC
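Cells expressing the human receptor were seeded at 1500 cells/well, incubated overnight at 37 degrees C in 5% CO2, then exposed to library compounds with dopamine controls for 90 minutes at 37 degrees C before luminescent detection.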
IL1B secr inh = qHTS for Inhibitors of Inflammasome Signaling: IL-1-beta AlphaLISA Primary Screen; THP-1 LPS/ATP IL-1B secretion, AlphaLISA, 16 h; stronger effect = lower value; activity change, % at 57.5 µM; 4.7% of 360,000 active; AID 743279, 2014; in the data active means activity change below about -50%; inconclusive means mostly about -30% to -49%; further: on the % scale 0 is the no-effect control and ±100 the full control effect
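Secreted IL-1B measured by AlphaLISA bead assay after 16 h compound exposure of THP-1 cells; compounds (final up to 57.5 uM) added 1 h before LPS (250 ng/mL) and ATP (1.25 mM) stimulation; lower signal means less secretion.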
DT40 TDP1 no CPT = qHTS for Inhibitors of human tyrosyl-DNA phosphodiesterase 1 (TDP1): qHTS in cells in absence of CPT; DT40 Tdp1-/- hTDP1 cells, no CPT, ATP luminescence, 48 h; Potency, µM (top dose mostly 46.2 µM), inactives show at the highest dose activity change, negative = growth inhibition, hits mostly inhibitors; 15% of 420,000 active; further: potency means the concentration at half of the fitted maximal effect; on the % scale 0 is the no-effect control and ±100 the full control effect; nearly all actives have a fitted effect of over 55% in size
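DT40 Tdp1-/-;hTDP1 cells, no CPT (DMSO vehicle only), 400 cells/well; compounds pin-transferred; ≥48 hr, 37 °C; CellTiter-Glo 30 min RT dark, luminescence read.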
D3 ag = qHTS of D3 Dopamine Receptor Agonist: qHTS; D(3) dopamine receptor (Homo sapiens), P35462; D3R DiscoveRx beta-arrestin cells, luminescence, 90 min; max activation, %; 0.58% of 410,000 active; in the data active means max activation above about 30%; further: 0% is about no effect
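Cells at 1500/well, incubated overnight, then treated with pinned compounds (dopamine as control) for 90 min at 37 degrees C. DiscoveRx reagent added for 30 - 60 minutes at room temperature; luminescence read.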
ClpP mod = qHTS Assay for Activators of ClpP; purified B. subtilis ClpP, FRET peptide cleavage, 20 min; ATP-dependent Clp protease proteolytic subunit (Bacillus subtilis (strain 168)), P80244; 1.9% of 340,000 active; AID 651965, 2013; Potency, µM (top dose mostly 57.5 µM), inactives show at the highest dose activity change, negative = active; active means well fitted falling curve with a large enough effect; inconclusive means small, poorly fitted or top-dose-only effect; inactive means no such curve, though single readings can be large or run the other way; further: potency means the concentration at half of the fitted maximal effect; the source files actives as falling curves though it sought activators and does not explain the sign; nearly all actives have a fitted effect of over 65% in size
Target sequence (P80244 whole entry, looked up): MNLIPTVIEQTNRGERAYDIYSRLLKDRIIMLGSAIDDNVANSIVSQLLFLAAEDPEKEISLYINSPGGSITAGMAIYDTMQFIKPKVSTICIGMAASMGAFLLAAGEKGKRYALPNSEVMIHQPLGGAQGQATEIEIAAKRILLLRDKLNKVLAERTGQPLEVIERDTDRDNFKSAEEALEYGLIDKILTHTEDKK
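FRET quenching reversal measured ClpP activation: 10 microg/mL B. subtilis ClpP at pH 8 with the FRET-FV decapeptide, read at 430 nm after 320 nm excitation. The 20-min minus 0-min signal was scaled between DMSO/no-enzyme wells and ADEP (5.8 microM final).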
The depositor's hits bear a star; [ ] = remark or other dose. A selection: hits, their analogues and other compounds. The true share with any hit is near 21%. Unless noted, the call rests on the fitted dose curve; in most records, active means well fitted inhibition curve with a large enough effect; inconclusive means small, poorly fitted or top-dose-only effect; inactive means flat fitted curve, though single readings scatter.

Results for O=C(NCc1cccnc1)c1cc(C2CCCN(S(=O)(=O)c3cccc4cccnc34)C2)on1 (configuration not stated) ?
DT40 TDP1 CPT: 23.1µM*; D3 antag: 11.1; IL1B secr inh: 8.1; DT40 TDP1 no CPT: 20.6µM*; D3 ag: -2.0; ClpP mod: 0.3%

What do the screens show for `COc1ccc(CNC(=O)Nc2nc(C(N)Cc3ccc(C(F)(F)F)cc3)cs2)cc1` (configuration not stated)?
DT40 TDP1 CPT: inconclusive; D3 antag: 22.7; IL1B secr inh: inconclusive; DT40 TDP1 no CPT: 20.6µM*; D3 ag: 6.2; ClpP mod: -1.1%

Results for COc1ccc(C(C)(C)C)cc1NC(=O)c1ccc2ncsc2c1 ?
DT40 TDP1 CPT: inconclusive; D3 antag: 31.4; IL1B secr inh: -51.3*; DT40 TDP1 no CPT: inconclusive; D3 ag: 23.5

Results for CCOc1cc(C=NNC(=O)c2cccc(S(=O)(=O)N3CCCC3)c2)ccc1O ?
DT40 TDP1 CPT: -29.4%; D3 antag: 0.0; IL1B secr inh: -2.1; DT40 TDP1 no CPT: inconclusive; D3 ag: -2.0; ClpP mod: 2.4%

Results for Cc1oc(-c2ccccc2NC(=O)c2ccccc2)nc1CNC(=O)C1CC(=O)OC12CCCCC2 (configuration not stated) ?
DT40 TDP1 CPT: -4.2%[9.04 µM]; DT40 TDP1 no CPT: 4.6%

Results for C/C(=N\NC(=O)c1nnn(-c2nonc2N)c1CSc1ccccc1)c1ccc2c(c1)OCO2 ?
DT40 TDP1 CPT: 5.5%; D3 antag: 10.5; IL1B secr inh: 14.7; DT40 TDP1 no CPT: 1.2%; D3 ag: 2.4

Results for N#C/C(C(N)=O)=c1/ccc2c(c1)N1C3=C(CCCC3)CC3CCCCC31N=2 (configuration not stated) ?
DT40 TDP1 CPT: 14.6µM*; D3 antag: -14.9; IL1B secr inh: -101.8*; DT40 TDP1 no CPT: 13µM*; D3 ag: -2.9; ClpP mod: 3.1%

What do the screens show for `Nc1nonc1-n1nnc(C(=O)N/N=C/c2ccncc2)c1-c1ccccc1`?
DT40 TDP1 CPT: -9.8%; D3 antag: 0.9; IL1B secr inh: 2.4; DT40 TDP1 no CPT: -17.4%; D3 ag: -10.1

Results for COc1cccc(/C=C2\SC(=O)N(CCC(=O)NNC(=O)c3ccccc3Cl)C2=O)c1 ?
DT40 TDP1 CPT: 0.5%; D3 antag: 15.6; IL1B secr inh: 25.1; DT40 TDP1 no CPT: -16.3%; D3 ag: 57.0*; ClpP mod: 1.6%

How did O=C(O)c1ccc(N/N=C/c2ccc3nccnc3c2)cc1 do in these assays?
DT40 TDP1 CPT: 11.6µM*; D3 antag: -7.9; IL1B secr inh: -9.5; DT40 TDP1 no CPT: 11.6µM*; D3 ag: 4.6; ClpP mod: 1.0%

Results for CN(Cc1ccccc1)C1=CC(=[N+]2CCCC2)CC(C)(C)C1 ?
DT40 TDP1 CPT: 0.326µM*; D3 antag: -3.0; IL1B secr inh: -52.0*; DT40 TDP1 no CPT: 0.231µM*; D3 ag: 4.7

Results for Clc1ccc(-n2ncc3c(N4CCCCCC4)ncnc32)cc1 ?
DT40 TDP1 CPT: inconclusive; D3 antag: -20.4; IL1B secr inh: -6.1; DT40 TDP1 no CPT: inconclusive; D3 ag: -6.0; ClpP mod: 0.1%

What do the screens show for `CCN(Cc1ccccc1OC)CC1CCCN(CCc2cccc(OC)c2)C1` (configuration not stated)?
DT40 TDP1 CPT: 14.6µM*; D3 antag: -21.5; IL1B secr inh: inconclusive; DT40 TDP1 no CPT: inconclusive; D3 ag: -6.5; ClpP mod: 0.8%

Results for CC(=O)Nc1cccc(-c2ccnc3c2CC(C(=O)Nc2cccc(OC(F)(F)F)c2)O3)c1 (configuration not stated) ?
DT40 TDP1 CPT: inconclusive; D3 antag: 0.0; IL1B secr inh: 8.7; DT40 TDP1 no CPT: 18.4µM*; D3 ag: -10.8; ClpP mod: -5.4%

Results for COc1ccc(CCNC(=O)CN2CCN(c3cccc(Cl)c3)CC2)cc1OC ?
DT40 TDP1 CPT: 20.6µM*; D3 antag: 14.5; IL1B secr inh: -1.5; DT40 TDP1 no CPT: 20.6µM*; D3 ag: -0.3; ClpP mod: -0.4%

How did O=C(COC(=O)CNC(=O)c1ccc([N+](=O)[O-])o1)Nc1ncc(C(F)(F)F)cc1Cl do in these assays?
DT40 TDP1 CPT: -8.5%; D3 antag: 2.0; IL1B secr inh: -17.2; DT40 TDP1 no CPT: inconclusive; D3 ag: -2.6; ClpP mod: -1.8%

What do the screens show for `CN(CC(=O)Nc1ccc(Cl)cc1)C(=O)c1ccc(S(=O)(=O)Nc2ccccc2)cc1`?
DT40 TDP1 CPT: inconclusive; D3 antag: -6.3; IL1B secr inh: inconclusive; DT40 TDP1 no CPT: inconclusive; D3 ag: -11.9

What do the screens show for `CCN(CC)S(=O)(=O)c1cccc(NC(=O)/C=C/c2ccc([N+](=O)[O-])cc2)c1`?
DT40 TDP1 CPT: -1.9%; D3 antag: 18.3; IL1B secr inh: 5.0; DT40 TDP1 no CPT: inconclusive; D3 ag: 9.8; ClpP mod: -2.0%

How did Cc1ccc(NC(=O)C(C)NC(=O)OCc2ccccc2)cc1C (configuration not stated) do in these assays?
DT40 TDP1 CPT: -0.2%; D3 antag: -2.5; IL1B secr inh: -1.0; DT40 TDP1 no CPT: 0.5%; D3 ag: 2.6

Results for CC1=CC(c2ccccc2)n2nc(NS(=O)(=O)c3ccc(C)cc3)nc2N1 (configuration not stated) ?
DT40 TDP1 CPT: -3.8%; D3 antag: 21.2; IL1B secr inh: 5.1; DT40 TDP1 no CPT: -3.7%; D3 ag: 5.1; ClpP mod: inconclusive

How did COc1ccccc1-c1sc2ccccc2c1-c1ccc2c(c1)OCCO2 do in these assays?
DT40 TDP1 CPT: inconclusive; D3 antag: 0.0; IL1B secr inh: 12.4; DT40 TDP1 no CPT: inconclusive; D3 ag: -12.2; ClpP mod: 3.6%

How did CCOC(=O)c1ccccc1OC(=O)CS(=O)c1ccccc1[N+](=O)[O-] (configuration not stated) do in these assays?
DT40 TDP1 CPT: inconclusive; D3 antag: -19.9; IL1B secr inh: -28.3; DT40 TDP1 no CPT: inconclusive; D3 ag: -7.8

What do the screens show for `CC(C)Cc1cc(C(=O)N2CCCC(CO)(Cc3ccc(F)cc3F)C2)n[nH]1` (configuration not stated)?
DT40 TDP1 CPT: inconclusive; D3 antag: 20.9; IL1B secr inh: 29.8; DT40 TDP1 no CPT: inconclusive; D3 ag: -5.5; ClpP mod: 0.8%

What do the screens show for `Cc1ccc(-c2cn3cccnc3n2)cc1NC(=O)c1ccc(Br)o1`?
DT40 TDP1 CPT: -19.1%; D3 antag: -19.6; IL1B secr inh: inconclusive; DT40 TDP1 no CPT: -20.9%; D3 ag: -8.1; ClpP mod: 62.5%

Results for CCOC(=O)C1CCCN(CC(=O)Nc2c(F)c(F)c(F)c(F)c2F)C1 (configuration not stated) ?
DT40 TDP1 CPT: -6.2%; D3 antag: -22.3; IL1B secr inh: 7.5; DT40 TDP1 no CPT: -12.7%; D3 ag: -4.3; ClpP mod: -1.2%

Source: PubChem
